Measurements from ChEMBL document CHEMBL1961873, “Compounds: GSK PKIS; Assays: Nanosyn kinase panel” (2012).

molecular target: Mast/stem cell growth factor receptor Kit (Homo sapiens) (UniProt P10721); settings: at 0.1 µM
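Further: values are mean inhibition of KIT, from the GSK PKIS dataset.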

Chain of Mast/stem cell growth factor receptor Kit (Homo sapiens) (P10721 whole entry): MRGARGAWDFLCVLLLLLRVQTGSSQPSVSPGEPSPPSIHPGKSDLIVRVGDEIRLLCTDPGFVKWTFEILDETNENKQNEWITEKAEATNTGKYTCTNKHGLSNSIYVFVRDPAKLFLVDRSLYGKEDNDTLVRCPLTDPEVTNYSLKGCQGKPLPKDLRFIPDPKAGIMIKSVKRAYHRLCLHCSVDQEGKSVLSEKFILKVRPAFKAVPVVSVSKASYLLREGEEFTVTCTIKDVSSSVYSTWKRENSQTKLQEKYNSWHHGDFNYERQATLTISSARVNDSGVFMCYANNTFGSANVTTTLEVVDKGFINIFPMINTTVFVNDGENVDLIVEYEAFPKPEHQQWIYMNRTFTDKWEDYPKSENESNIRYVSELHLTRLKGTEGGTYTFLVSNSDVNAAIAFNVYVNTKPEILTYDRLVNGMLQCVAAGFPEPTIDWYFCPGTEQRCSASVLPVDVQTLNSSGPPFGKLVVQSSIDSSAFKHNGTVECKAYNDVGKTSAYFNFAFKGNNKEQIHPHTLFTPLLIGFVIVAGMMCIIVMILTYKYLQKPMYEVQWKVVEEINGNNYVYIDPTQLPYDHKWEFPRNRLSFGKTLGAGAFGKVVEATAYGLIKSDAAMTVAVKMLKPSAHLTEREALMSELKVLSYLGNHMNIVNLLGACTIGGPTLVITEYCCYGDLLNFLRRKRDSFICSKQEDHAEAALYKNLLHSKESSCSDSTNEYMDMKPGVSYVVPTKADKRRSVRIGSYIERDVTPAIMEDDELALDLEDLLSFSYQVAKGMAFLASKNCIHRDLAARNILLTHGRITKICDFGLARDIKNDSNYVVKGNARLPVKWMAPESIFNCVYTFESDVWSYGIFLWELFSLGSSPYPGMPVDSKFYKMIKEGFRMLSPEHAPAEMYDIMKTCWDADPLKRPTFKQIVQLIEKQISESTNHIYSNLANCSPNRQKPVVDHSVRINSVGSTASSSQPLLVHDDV

| SMILES | inhibition |
| --- | --- |
| NS(=O)(=O)c1ccc(Nc2cc(-c3ccc(O)c(F)c3)n[nH]2)cc1 | 20.9% |
| CCc1ccc(Oc2nccc(-c3c(-c4ccc(F)cc4)ncn3C3CCNCC3)n2)cc1 | 4.71% |
| CN1CCN(CCCNc2nc3ccc(Oc4ccc(NC(=O)Nc5cc(C(F)(F)F)ccc5F)cc4)cc3[nH]2)CC1 | 48.5% |
| Fc1ccc(-c2ncn(C3CCNCC3)c2-c2ccnc(Oc3ccc(F)c(F)c3)n2)cc1 | 1.92% |
| NC(=O)Cc1ccccc1Oc1nccc(-c2c(-c3ccc(F)cc3)ncn2C2CCNCC2)n1 | 1.71% |
| FC(F)(F)c1cccc(Nc2nccc(-c3cnn4nc(-c5ccccc5)ccc34)n2)c1 | 5.78% |
| COc1cccc(/C=N/Nc2ncnc3c2cnn3-c2cccc(OC)c2)c1 | 6.67% |
| CN(c1ccc(NC(=O)Nc2c(Cl)cccc2Cl)cc1)c1ccnc(Nc2cccc(CS(C)(=O)=O)c2)n1 | 88.5% |
| Cc1ccc(NC(=O)c2ccoc2)cc1-c1ccc(C(=O)NCC2CC2)cc1 | 1.57% |
| COC(=O)Nc1nc2ccc(Sc3ccc(NC(=O)Nc4cc(C(F)(F)F)ccc4F)cc3)cc2[nH]1 | 1.63% |
| COc1cc(Nc2ncc3c(C)nc(-c4cccc(Oc5ccccc5)c4)n3n2)cc(OC)c1OC | 3.09% |
| CCS(=O)(=O)c1ccc(OC)c(Nc2ncc(-c3cccc(-c4ccccc4F)c3)o2)c1 | 53.7% |
| Cc1ccc(C(=O)NC(C)C)cc1-c1ccc(C(=O)NCC2CC2)cc1 | -2.99% |
| CS(=O)(=O)CCNCc1ccc(-c2ccc3ncnc(Nc4ccc(OCc5ccccc5)c(Br)c4)c3c2)o1 | 3.38% |
| O=C(Nc1n[nH]c2cc(-c3ccccc3)ccc12)C1CC1 | 3.52% |
| COc1ccc(C2=C(N3CCc4ccccc43)C(=O)NC2=O)cc1 | 7.63% |
| NC(=O)c1cc(-c2ccc(F)cc2)cc(-c2ccncc2)c1N | 11.9% |
| COc1cc2ncn(-c3cc(OCc4cccs4)c(C(N)=O)s3)c2cc1OC | 1.96% |
